Source: the supplement of paper PMC12645437, “Orthogonal IMiD-Degron Pairs Induce Selective Protein Degradation in Cells” (ACS Chemical Biology, 2025)
In all, about 8,300 sequences were measured (“log2 fold change of degron read counts, EGFP-low vs EGFP+ sorted cells (limma voom), compound-induced degradation”: median about -1.1, highest 2% from about 3.2 on). The list comes from a sample in which the highest values are over-represented; it also holds similar and randomly drawn sequences.

T1: CRBN, Q96SW2
T1 chain: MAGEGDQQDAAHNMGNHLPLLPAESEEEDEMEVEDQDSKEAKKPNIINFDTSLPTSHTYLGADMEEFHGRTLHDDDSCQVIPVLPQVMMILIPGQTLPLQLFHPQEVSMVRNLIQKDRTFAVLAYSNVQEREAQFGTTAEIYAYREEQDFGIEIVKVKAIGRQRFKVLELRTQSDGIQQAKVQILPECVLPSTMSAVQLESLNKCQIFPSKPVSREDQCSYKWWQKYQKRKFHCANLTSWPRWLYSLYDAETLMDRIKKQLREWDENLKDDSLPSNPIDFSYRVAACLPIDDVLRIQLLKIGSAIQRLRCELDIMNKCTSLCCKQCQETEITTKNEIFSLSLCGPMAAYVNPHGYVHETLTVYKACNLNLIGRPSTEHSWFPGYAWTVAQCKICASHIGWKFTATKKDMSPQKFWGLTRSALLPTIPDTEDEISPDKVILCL

B1: 46L_47H_49P_50I_52G_53F_54F_55C_67L_, Q9UKT9 (peptide)
chain: LHCPICGFFCTQKGNLLRHIKL
B2: 46L_47G_49P_50I_52G_53F_54F_55C_67L_, Q9UKT9 (peptide)
chain: LGCPICGFFCTQKGNLLRHIKL
B3: 46L_47W_49P_50I_52G_53F_54F_55C_67L_, Q9UKT9 (peptide)
chain: LWCPICGFFCTQKGNLLRHIKL
B4: 46L_47C_49P_50I_52G_53F_54F_55C_67L_, Q9UKT9 (peptide)
chain: LCCPICGFFCTQKGNLLRHIKL
B5: 46L_47A_49P_50I_52G_53F_54F_55C_67L_, Q9UKT9 (peptide)
chain: LACPICGFFCTQKGNLLRHIKL
B6: 46L_47S_49P_50I_52G_53F_54F_55C_67L_, Q9UKT9 (peptide)
chain: LSCPICGFFCTQKGNLLRHIKL
B7: 46F_47V_49N_50Q_52G_53A_54A_55F_67L_, Q9UKT9 (peptide)
chain: FVCNQCGAAFTQKGNLLRHIKL
B8: 46F_47T_49N_50Q_52G_53R_54R_55F_67L_, Q9UKT9 (peptide)
chain: FTCNQCGRRFTQKGNLLRHIKL

Molecular target: T1, CRBN, Q96SW2
Experiment: log2 fold change of degron read counts, EGFP-low vs EGFP+ sorted cells (limma voom), compound-induced degradation; higher = more compound-induced degradation of the degron-EGFP fusion; degrons are variants of IKZF1/3 zinc finger 2; compound dose not given here
Conditions: Jurkat, 18 h
[1] = compound: compound 19 (5-tert-butyl-thalidomide)
[2] = compound: compound 22 (5-morpholino-thalidomide)
[3] = compound: compound 33 (diphenyl IMiD analogue)
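Also: pooled lentiviral library of zinc finger degron-EGFP fusions in mCherry-positive Jurkat cells, FACS-sorted after compound exposure, with degron abundance counted by next-generation sequencing.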

Row | Sequence | log2 fold change of degron read counts [1] | log2 fold change of degron read counts [2] | log2 fold change of degron read counts [3] | log2 fold change of degron read counts (compound: thalidomide)
1 | B1 | 2.35 | 2.51 | 2.79 | 2.23
2 | B2 | 3.27 | 2.15 | 2.31 | 1.94
3 | B3 | 2.66 | 3.04 | 2.81 | 2.05
4 | B4 | 1.09 | 1.75 | 2.77 | 2.39
5 | B5 | 3.31 | 2.49 | 2.27 | 2.24
6 | B6 | 2.05 | 1.71 | 2.64 | 2.39
7 | B7 | -2.28 | -0.788 | -0.293 | -0.146
8 | B8 | -2.59 | -2.14 | -1.95 | -1.42
